Data on 9 compounds can be found in PubChem BioAssay (NCI).

Test systems include SR leukemia; RPMI-8226 leukemia; OVCAR-8 ovarian; OVCAR-5 ovarian; OVCAR-4 ovarian; SK-OV-3 ovarian; OVCAR-3 ovarian; HS 578T breast; NCI/ADR-RES ovarian; T-47D breast; MDA-MB-435 melanoma; SW-620 colon; MCF7 breast; HCT-116 colon; HCC-2998 colon; KM12 colon; IGROV1 ovarian; BT-549 breast.
Common to all, as to experiment: NCI-60 one-dose screen, 48 h (100 = growth as untreated, 0 = no growth, -100 = all killed)
Common to all, as to conditions: 10 µM unless noted

Compounds without any hit were thinned out: in the full panel of roughly 83,000, 20% have a hit.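 A percent growth of 40 corresponds to 60% growth inhibition; 0 means no net growth; -100 means all cells died. Active threshold: below 10.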 Unmarked numbers belong to inactive results. The source made the active and inactive calls.

Take `O=C(Cn1cc(CN2C(=O)c3ccccc3S2(=O)=O)nn1)Nc1cccc(Cl)c1`: the growth was 113% with SR leukemia; 104% with RPMI-8226 leukemia; 113% with OVCAR-8 ovarian; 112% with OVCAR-5 ovarian; 109% with OVCAR-4 ovarian; 79.3% in the experiment on SK-OV-3 ovarian. Moreover, the growth was 106% in the experiment with OVCAR-3 ovarian; 107% in the experiment on HS 578T breast; 93.1% in the experiment with NCI/ADR-RES ovarian; 97% in the experiment with T-47D breast; 100% with MDA-MB-435 melanoma; 102% with SW-620 colon. The growth in the experiment on MCF7 breast was 92.5%; with HCT-116 colon, 98.8%; in the experiment on HCC-2998 colon it was 93.5%; in the experiment on KM12 colon, 104%.

With `CN(C)c1ccc(C(=NO)c2ccc(N(C)C)cc2)cc1`, the growth in the experiment with SR leukemia is 12.7%; in the experiment on RPMI-8226 leukemia it was 49.5%; in the experiment with OVCAR-8 ovarian, 39.4%; in the experiment with OVCAR-5 ovarian, 81.4%; in the experiment with OVCAR-4 ovarian, 71.3%; in the experiment on SK-OV-3 ovarian it was 57.7%. Besides, the growth in the experiment with OVCAR-3 ovarian was -15.1% (active); in the experiment with HS 578T breast it was 51.1%; in the experiment with NCI/ADR-RES ovarian, 13.4%; in the experiment on T-47D breast, 45.8%; in the experiment with MDA-MB-435 melanoma, -43.2% (active); with SW-620 colon, 13.4%. Further, the growth with MCF7 breast was 32.6%; with HCT-116 colon, 18.5%; in the experiment on HCC-2998 colon, 58.6%; in the experiment with KM12 colon, 13.6%.

Regarding `Cn1c(O)c(C(/C=C/c2ccccc2)=Nc2ccccc2N)c(=O)n(C)c1=O`, the growth with SR leukemia is -19.7% (active); with RPMI-8226 leukemia, 58.7%; in the experiment with OVCAR-8 ovarian, 107%; in the experiment with OVCAR-5 ovarian it was 83.4%; with OVCAR-4 ovarian, 101%; in the experiment on IGROV1 ovarian, 77.4%. The growth with OVCAR-3 ovarian was 105%; in the experiment on HS 578T breast, 110%; in the experiment with NCI/ADR-RES ovarian, 96.5%; in the experiment on T-47D breast, 85.5%; in the experiment with BT-549 breast, 121%; in the experiment with MDA-MB-435 melanoma, 95.5%. The growth was 106% in the experiment on SW-620 colon; 99% in the experiment with MCF7 breast; 56.7% with HCT-116 colon; 90% with HCC-2998 colon; 107% with KM12 colon.

For the compound `CCN(CCO)CC(C)Nc1ccc([N+](=O)[O-])c2sc3ccccc3c(=O)c12` (configuration not stated), the growth in the experiment with SR leukemia is 13%; in the experiment with RPMI-8226 leukemia, 40.9%; with OVCAR-8 ovarian, 26.2%; with OVCAR-5 ovarian, 57.7%; in the experiment on OVCAR-4 ovarian it was 43.7%; in the experiment on IGROV1 ovarian it was -11.3% (active). Also, the growth is 49.1% in the experiment with OVCAR-3 ovarian; 26.8% in the experiment with HS 578T breast; 37.2% in the experiment with NCI/ADR-RES ovarian; 39.9% in the experiment with T-47D breast; 58.9% with BT-549 breast; 23.5% in the experiment with MDA-MB-435 melanoma. For the same compound, the growth was 18.6% with SW-620 colon; 13.1% in the experiment with MCF7 breast; 11.8% in the experiment on HCT-116 colon; 38.6% in the experiment with HCC-2998 colon; 37.9% in the experiment with KM12 colon.

With `O=P(O)(O)OCC1OC(n2cnc3c(NCc4ccccc4)ncnc32)C(O)C1O` (configuration not stated), the growth in the experiment with SR leukemia was 41.7%; in the experiment on RPMI-8226 leukemia it was 29.5%; in the experiment with OVCAR-8 ovarian it was 11.5%; in the experiment on OVCAR-5 ovarian, 57.7%; in the experiment with OVCAR-4 ovarian, 25.5%; in the experiment on SK-OV-3 ovarian, 9.33% (active). Further, the growth in the experiment on HS 578T breast is 28.2%; with NCI/ADR-RES ovarian it was 29.7%; in the experiment on T-47D breast, 22.1%; with BT-549 breast, -18.8% (active); in the experiment on MDA-MB-435 melanoma it was 25.4%; in the experiment with SW-620 colon, 24.5%. Further, the growth in the experiment with MCF7 breast was 27.6%; with HCT-116 colon, 7.45% (active); with HCC-2998 colon, 29.9%; with KM12 colon it was 80.7%.

As for `CCCCCCCCCCCCCCCCOC(=O)c1c(C)[nH]c(/C=C2\N=C(c3ccc[nH]3)C=C2OC)c1C`, the growth was 68.2% in the experiment on SR leukemia; -2.3% (active) in the experiment with RPMI-8226 leukemia; 15.3% in the experiment with OVCAR-8 ovarian; 78.4% in the experiment with OVCAR-5 ovarian; 72.2% with OVCAR-4 ovarian; 35.6% in the experiment on IGROV1 ovarian. In addition, the growth in the experiment on OVCAR-3 ovarian is 47.6%; in the experiment on HS 578T breast, 65.9%; with NCI/ADR-RES ovarian, 26.6%; in the experiment with T-47D breast, 31.2%; in the experiment on MDA-MB-435 melanoma, 15.7%; with SW-620 colon it was 10.9%. Further, the growth with MCF7 breast is 8.67% (active); in the experiment with HCT-116 colon it was -0.291% (active); in the experiment with HCC-2998 colon, 24.3%; in the experiment on KM12 colon, 22.7%.

On to `CCCCCn1sc(=O)n(Cc2ccc(CNC(=O)OCc3ccc4c(Cl)cc(Cl)c(O)c4n3)cc2)c1=O`, for which the growth is 64.3% with SR leukemia; 60.6% in the experiment on RPMI-8226 leukemia; 42.3% with OVCAR-8 ovarian; 90% with OVCAR-5 ovarian; 66.4% in the experiment with OVCAR-4 ovarian; 53.5% with IGROV1 ovarian. In addition, the growth was 69.8% in the experiment on OVCAR-3 ovarian; 70.9% in the experiment with HS 578T breast; 9.85% (active) in the experiment with NCI/ADR-RES ovarian; 60.8% in the experiment on T-47D breast; 71.1% in the experiment with BT-549 breast; 68% in the experiment on MDA-MB-435 melanoma. In addition, the growth with SW-620 colon was 58.4%; with MCF7 breast, 69.5%; in the experiment with HCT-116 colon it was 44.6%; in the experiment with HCC-2998 colon it was 95.2%; in the experiment with KM12 colon, 57.5%.

In the case of `CC(C)[C@@]12C[C@@H](OC(=O)COC(=O)c3ccccc3)[C@@](C)(O1)[C@@H]1CC[C@@H](C)[C@H]1[C@@H]2OC(=O)/C=C/c1ccccc1`, the growth in the experiment with SR leukemia was 78.6%; in the experiment with RPMI-8226 leukemia, 85.3%; in the experiment on OVCAR-8 ovarian, 31.7%; with OVCAR-5 ovarian, 95.7%; with OVCAR-4 ovarian it was 87.2%; in the experiment with IGROV1 ovarian, 114%. The growth in the experiment on OVCAR-3 ovarian was 94.8%; in the experiment on HS 578T breast, -14.4% (active); in the experiment on NCI/ADR-RES ovarian, 25.2%; in the experiment with T-47D breast it was 60.1%; in the experiment with BT-549 breast, 22.9%; in the experiment with MDA-MB-435 melanoma, 99.8%. In addition, the growth in the experiment with MCF7 breast was 81.9%; with HCT-116 colon, 83.6%; in the experiment on HCC-2998 colon, 97.2%; in the experiment on KM12 colon, 94.9%.

Take `CCNCc1ccc(O)c2ncccc12`: the growth in the experiment with SR leukemia was 19%; in the experiment with RPMI-8226 leukemia, 24.2%; with OVCAR-8 ovarian, 23%; with OVCAR-5 ovarian it was 64.7%; in the experiment with OVCAR-4 ovarian, 17.8%; in the experiment with IGROV1 ovarian, 46%. In addition, the growth with OVCAR-3 ovarian is 37.7%; in the experiment on HS 578T breast, 39.9%; in the experiment with NCI/ADR-RES ovarian, 27.3%; with T-47D breast, 27.3%; with BT-549 breast, 40.8%; in the experiment on SW-620 colon, 33.1%. For the same compound, the growth in the experiment with MCF7 breast is 17.3%; in the experiment on HCT-116 colon, 21.6%; in the experiment with HCC-2998 colon, 45.9%; in the experiment with KM12 colon it was 29.2%.
